Peptide text beside a SMILES is read from it.

A short description of this assay: High-throughput drug toxicity screening in the BPDCN cell line Gen2.2 (AID 1224824). Particulars: Gen2.2 BPDCN cells; at 45.8 µM (top of the series) unless noted. An excerpt: Blastic plasmacytoid dendritic cell neoplasm (BPDCN) is a rare, aggressive and largely incurable hematologic malignancy originating from plasmacytoid dendritic cells (pDCs). Although an initial response to chemotherapy is common, BPDCN prognosis is extremely poor and most patients relapse with drug-resistant disease leading to a median overall survival of ~1 year after diagnosis. To explore novel potential therapeutic strategies in BPDCN, we performed a high-throughput drug toxicity screening in BPDCN cell liens, using of a library of 1,912 small molecules, enriched for compounds that are either approved or in early stages of development for cancer therapy.
A total of 500 exponentially growing Gen2.2 cells were seeded per well in 5 uL of media (RPMI + Glutamine, without phenol red plus10% FBS and 1X Pen/Strep) into 1536-well solid white high base tissue culture treated Greiner One Bio Plates (789173-F), using a multidrop combi dispenser and a small sterile cassette. Compounds and controls totaling 23nL per well (negative control DMSO and positive control 9.2 uM Bortezomib-final) were immediately added to the plates using a 1536 head pin tool from Kalypsys. The plates were then covered with stainless steel gasket lids from Kalypsys and incubated for 48 hours at 37C under 95% relative humidity with 5% CO2. After 48 hours, the plates were removed and allowed to reach room temperature before 3 uL of Cell Titer Glo reagent (Promega) were added using an Aurora Flying Reagent Dispenser Bioraptor. The plates were then spun at 1000 rpms to remove bubbles and incubated for 15 minutes at room temperature before reading on a ViewLux using a luminescent filter with a 10 second exposure. The relative luciferase units were used to calculated percent activity using DMSO as 100% and Bortezomib as 0%.
On to `C=C(c1ccc(C(=O)O)cc1)c1cc2c(cc1C)C(C)(C)CCC2(C)C`, for which the cell viability, % of control (lower = more cytotoxic) turned out to be 577%. As for `CC(=O)NC[C@H]1CN(c2ccc(N3CCOCC3)c(F)c2)C(=O)O1`, the cell viability, % of control (lower = more cytotoxic) was 81.5%. In the case of `O=Nc1c(-c2c(O)[nH]c3cc(Br)ccc23)[nH]c2ccccc12`, the cell viability, % of control (lower = more cytotoxic) worked out at 1.04%. The result for `Cc1cc(O)c2c(c1)C(=O)c1cc(O)cc(O)c1C2=O` reads 207%; that for `COC(=O)C1=C(C)NC(C)=C(C(=O)OC(C)C)C1c1cccc2nonc12` (stereo not given), 131%; that for `Nc1cc(C(Cl)=C(Cl)Cl)c(S(N)(=O)=O)cc1S(N)(=O)=O`, 360%.

Take `Cc1cc(C2CCCCC2)n(O)c(=O)c1`: the cell viability, % of control (lower = more cytotoxic) is 17%. As to `COc1cc(Nc2c(C#N)cnc3cc(OCCCN4CCN(C)CC4)c(OC)cc23)c(Cl)cc1Cl`, the cell viability, % of control (lower = more cytotoxic) was found to be 5%. For the compound `COc1cc(OC)c(C(=O)CCCN2CCCC2)c(OC)c1`, the cell viability, % of control (lower = more cytotoxic) worked out at 165%. As to `Nc1ncn([C@H]2C[C@H](O)[C@@H](CO)O2)c(=O)n1`, the cell viability, % of control (lower = more cytotoxic) was 125%. As to `C[C@@H](N)C1CCC(C(=O)Nc2ccncc2)CC1` (stereo not given in full), the cell viability, % of control (lower = more cytotoxic) was 84.4%. For `Cc1cccc(CN2CCN(C(c3ccccc3)c3ccc(Cl)cc3)CC2)c1` (stereo not given), the cell viability, % of control (lower = more cytotoxic) turned out to be 156%. Regarding `NNc1nncc2ccccc12`, the cell viability, % of control (lower = more cytotoxic) was determined as 166%. Take `O=C(O)c1cn(-c2ccc(F)cc2)c2cc(N3CCNCC3)c(F)cc2c1=O`: the cell viability, % of control (lower = more cytotoxic) is 47.7%. Regarding `CN(C)C(=O)COC(=O)Cc1ccc(OC(=O)c2ccc(N=C(N)N)cc2)cc1`, the cell viability, % of control (lower = more cytotoxic) worked out at 129%.

Consider `Cc1c(OCC(F)(F)F)ccnc1CS(=O)c1nc2ccccc2[nH]1` (stereo not given), for which the cell viability, % of control (lower = more cytotoxic) was 595%. For the compound `c1cnc2cc3c(cc2n1)C1CNCC3C1`, the cell viability, % of control (lower = more cytotoxic) amounted to 95.8%. For `COCCCOc1ccnc(CS(=O)c2nc3ccccc3[nH]2)c1C` (stereo not given), the cell viability, % of control (lower = more cytotoxic) turned out to be 139%. For the compound `Cc1ccc(C)c(OCCCC(C)(C)C(=O)O)c1`, the cell viability, % of control (lower = more cytotoxic) came to 120%.

For `COc1ccc(C2(C#N)CCC(C(=O)O)CC2)cc1OC1CCCC1` (stereo not given), the cell viability, % of control (lower = more cytotoxic) amounted to 129%. Take `COC(=O)[C@H](Cc1ccccc1)NC(=O)[C@@H](N)CC(=O)O` (H-Asp-Phe-OMe): the cell viability, % of control (lower = more cytotoxic) worked out at 280%. Turning to `CC(C)[C@H](N)C(=O)OCCOCn1cnc2c(=O)[nH]c(N)nc21`, the cell viability, % of control (lower = more cytotoxic) was 57%. With `O=C1NC(=O)C(c2ccccc2[N+](=O)[O-])=C1Nc1ccc(O)c(Cl)c1`, the cell viability, % of control (lower = more cytotoxic) was found to be 124%.

Take `COc1ccc2cc([C@H](C)C(=O)O)ccc2c1`: the cell viability, % of control (lower = more cytotoxic) stood at 127%. For `CCCc1cc(=O)[nH]c(=S)[nH]1`, the cell viability, % of control (lower = more cytotoxic) came to 62.4%. As for `Clc1ccc(C(Cn2ccnc2)OCc2ccc(Sc3ccccc3)cc2)c(Cl)c1` (stereo not given), the cell viability, % of control (lower = more cytotoxic) was 183%. Take `Cc1cccc(-c2[nH]ncc2-c2ccc3ncccc3n2)n1`: the cell viability, % of control (lower = more cytotoxic) was found to be 759%.

As for `CCOC(=O)C(C)Oc1cccc2c(=O)n(CC(=O)Nc3ccc4c(c3)OCCO4)ccc12` (stereo not given), the cell viability, % of control (lower = more cytotoxic) stood at 102%. Consider `N=C(N=C(N)N)N1CCOCC1`, for which the cell viability, % of control (lower = more cytotoxic) came out at 139%.

Turning to `Cc1cccc(C)c1OCC(=O)N[C@@H](Cc1ccccc1)[C@@H](O)C[C@H](Cc1ccccc1)NC(=O)[C@H](C(C)C)N1CCCNC1=O`, the cell viability, % of control (lower = more cytotoxic) was determined as 28%. The result for `O=c1cc(N2CCOCC2)oc2c(-c3ccccc3)cccc12` reads 13.3%; that for `O=C1c2c(O)cc(O)cc2OC(c2ccc(O)c(O)c2)C1O` (stereo not given), 155%.

Consider `Cc1c(C(=O)NN2CCCCC2)nn(-c2ccc(Cl)cc2Cl)c1-c1ccc(Cl)cc1`, for which the cell viability, % of control (lower = more cytotoxic) is 24.4%.

For `O=C(NOCC1CC1)c1ccc(F)c(F)c1Nc1ccc(I)cc1Cl`, the cell viability, % of control (lower = more cytotoxic) came out at 6.36%. For the compound `Nc1nc(N)c(N=O)c(OCC2CCCCC2)n1`, the cell viability, % of control (lower = more cytotoxic) was 18.1%.

As to `O=c1c(O)c(-c2cc(O)c(O)c(O)c2)oc2cc(O)cc(O)c12`, the cell viability, % of control (lower = more cytotoxic) came out at 54.4%. Turning to `O=C(CS(=O)Cc1ccco1)NCC=CCOc1cc(CN2CCCCC2)ccn1` (stereo not given), the cell viability, % of control (lower = more cytotoxic) came out at 120%. The result for `Cc1nc(Nc2ncc(C(=O)Nc3c(C)cccc3Cl)s2)cc(N2CCN(CCO)CC2)n1` reads 74.9%; that for `Cc1ccc(S(=O)(=O)NC(=O)NN2CC3CCCC3C2)cc1` (stereo not given), 109%; that for `CN1CCC(=C2c3ccccc3CCc3sccc32)CC1`, 93.1%.
